Measurements taken from PubChem BioAssay (NCI).
About 83,000 compounds went through this panel and 20% of them were active in at least one assay; those are over-represented in the sample as a whole.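 Interpretation: 100, growth as untreated; towards 0, rising growth inhibition; 0, no net growth; 0 to -100, cell death. Compounds scoring below 10 were considered active.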 A number with no mark means an inactive call. Active and inactive are the calls of the source.

Columns and labels:
Assay in all cases: NCI-60 one-dose screen, 48 h (100 = growth as untreated, 0 = no growth, -100 = all killed)
Settings in all cases: 10 µM unless noted
HCT-15 colon = tested on: HCT-15 colon
HT29 colon = tested on: HT29 colon
SNB-75 CNS = tested on: SNB-75 CNS
SNB-19 CNS = tested on: SNB-19 CNS
U251 CNS = tested on: U251 CNS
PC-3 prostate = tested on: PC-3 prostate
SK-MEL-5 melanoma = tested on: SK-MEL-5 melanoma
UACC-62 melanoma = tested on: UACC-62 melanoma
SK-MEL-28 melanoma = tested on: SK-MEL-28 melanoma
LOX IMVI melanoma = tested on: LOX IMVI melanoma

Structure (SMILES)	growth (HCT-15 colon)	growth (HT29 colon)	growth (SNB-75 CNS)	growth (SNB-19 CNS)	growth (U251 CNS)	growth (PC-3 prostate)	growth (SK-MEL-5 melanoma)	growth (UACC-62 melanoma)	growth (SK-MEL-28 melanoma)	growth (LOX IMVI melanoma)
CCCCCC1CCCCN1C(=O)OCC (stereo not given)	96%	101%	88.4%	105%	96.7%	91.9%	116%	105%	106%	
COc1ccccc1-n1cnc(N)c1C(=O)c1cc(OC)c(OC)c(OC)c1	35.5%	11.7%	8.36% (active)	55.1%	36.8%	50.2%	28.5%	29.1%	51.5%	
Cn1cc(-c2csc(-c3cn(C(=O)OC(C)(C)C)c4ccc(Br)cc34)n2)c2cccnc21	93.4%	93.4%	78.9%	93.2%	87.4%	87.5%	97%	91%	108%	
CCN1CCN(C(=O)[C@]23CCC(C)(C)C[C@@H]2C2=CC[C@@H]4[C@@]5(C)C/C(=C/c6ccncc6)C(=O)C(C)(C)[C@@H]5CC[C@@]4(C)[C@]2(C)CC3)CC1	-63.9% (active)	-39.8% (active)	25%	-16.1% (active)	-77.2% (active)	-5% (active)	-98.8% (active)	-86% (active)	-82.5% (active)	
COc1cc2nc(Cl)nc(Nc3cccc(C(=O)/C=C/c4ccc(Br)cc4)c3)c2cc1OC	43.6%	68.4%	76.6%	86.1%	80%	65.5%	91.6%	81.5%	92.7%	
c1cc(N2CCCC2)c2nc(-c3[nH]ncc3Nc3ncnc4[nH]ccc34)[nH]c2c1	-26.4% (active)	1.13% (active)	-59.6% (active)	-13.1% (active)	3% (active)	3.86% (active)	-89.3% (active)	-78.5% (active)	-53.3% (active)	
CC(=O)c1c(C)[nH]c(-c2nc3ccc(N4CCN(C)CC4)cc3[nH]2)c1-c1ccc2c(c1)OCCO2	8.46% (active)	14.2%	1.99% (active)	51.3%	57.2%	45.8%	26.1%	20.9%	50.8%	
CN(CSc1ccc(Cl)cc1)c1ccc(CSc2ccc(Cl)cc2)cc1	62.8%	96.8%	86%	84.7%	53.6%	38.4%	70.9%	84%	79.9%	
C=C(C)[C@@H]1CC[C@]2(C=NCCCNCCCCNCCCN)CC[C@]3(C)[C@H](CC[C@@H]4[C@@]5(C)CCCNC(C)(C)[C@@H]5CC[C@]43C)[C@@H]12	82.6%	39%	114%	88.3%	91.6%	85.9%	96%	100%	111%	
COc1cc(-c2cc(-c3nc4cc(Cl)c(Cl)cc4[nH]3)[nH]n2)cc(OC)c1OC	52%	72.6%	70.4%	78.1%	75.7%	5.57% (active)	19.6%	24.1%	47.6%	
C=C(C)[C@@H]1CC[C@]2(C(=O)N3CCN(C)CC3)CC[C@]3(C)[C@H](CC[C@@H]4[C@@]5(C)C/C(=C/c6ccc(C(F)(F)F)cc6)C(=O)C(C)(C)[C@@H]5CC[C@]43C)[C@@H]12	86.5%	95.7%	80.7%	97.3%	87.1%	78.8%	99.1%	96.3%	104%	
CC(C)(C)c1cc(-n2c(-c3ccc(Cl)cc3)nc3cc(C(=O)Nc4ccc(Cl)cc4)ccc32)n[nH]1	39.2%	89.5%	60.7%	60.2%	53.2%	33.7%	44.8%	39%	79.7%	
O=S(=O)(NCCNc1cc(-c2cn(-c3ccccc3)nc2-c2cccc(O)c2)ccn1)c1ccc(F)cc1	6.55% (active)	1.75% (active)	45.6%	46.5%	17.4%	15.1%	-12% (active)			27.7%
CC(=O)Cc1nsc(NC(=O)c2ccoc2COc2ccccc2)n1	105%	107%	99.4%	93.6%	96.5%	89.9%	101%	93%	103%	
CC(C)/C=C/CC[C@](C)(O)[C@H]1CC[C@]2(C)[C@@H]1CC[C@@H]1[C@@]3(C)C/C(=C/c4cccc(C(F)(F)F)c4)C(=O)C(C)(C)[C@@H]3CC[C@]12C	90.6%	97.3%	62.8%	92.2%	92.6%	79.5%	97.6%	81.8%	105%	
N#C/C(=C\c1ccc(-c2ccc(F)cc2)o1)c1nc(-c2ccco2)cs1	84.5%	98.7%	88.9%	101%	97.3%	93.3%	92.8%	87.1%	114%	
O=c1[nH]ncc(Br)c1Br	15.7%	-35.1% (active)	79.8%	72.4%	30.9%	65.7%	69.4%	87.3%	14.7%	
Nc1c2c(nc3ccc(Br)cc13)CC(c1ccccc1)CC2=O (stereo not given)	21.9%	15.7%	-1.66% (active)	37%	41.8%	40.4%	20.1%	38.1%	55.5%	
COc1cccc(-c2nn(-c3ccccc3)cc2-c2ccnc(NCCCNS(=O)(=O)c3ccc(Br)cc3)c2)c1	42.5%	9.65% (active)	75.2%	60.2%	40.2%	26.4%	39.9%			56.6%
O=C1C=Cc2ncccc2C1=O	80.3%	108%	119%	85.2%	42.2%	88.5%	92.9%	90.7%	121%	
Cn1c2c(c3ccc(Cl)cc31)-n1cccc1C2=O	83.5%	70.8%	87.5%	85.5%	89.3%	101%	98.4%	89.8%	109%	
CC1(C)CC[C@]2(C(=O)Nc3ccccn3)CC[C@]3(C)C(=CC[C@@H]4[C@@]5(C)C/C(=C/c6ccncc6)C(=O)C(C)(C)[C@@H]5CC[C@]43C)[C@@H]2C1	15.3%	9.45% (active)	91.6%	58.4%	10.3%	28%	-49.8% (active)	23.9%	37.5%	
CCCC1CCCCN1C(=O)OCC(C)C (stereo not given)	108%	102%	99.5%	102%	103%	96.5%	109%	103%	113%	
NC(N)=N/N=C/c1ccc(-c2ccc(-c3ccc(Cl)cn3)s2)cc1	-4.03% (active)	11.9%	88.9%	94.2%	20.6%	-42.3% (active)	91.6%	99.1%	99.2%	
CCN1CCN(C(=O)[C@]23CC[C@@H](C)[C@H](C)[C@H]2C2=CC[C@@H]4[C@@]5(C)C/C(=C/c6cccc(OC)c6OC)C(=O)C(C)(C)[C@@H]5CC[C@@]4(C)[C@]2(C)CC3)CC1	19.2%	21.5%	35.6%	53.1%	38.4%	18.8%	46.2%	57.4%	58.7%	
COc1cc2nc(Cl)nc(Nc3cccc(C(=O)/C=C/c4ccc(F)cc4)c3)c2cc1OC	-4.45% (active)	16.1%	88.3%	50.1%	32.6%	46.4%	73.4%	51.5%	62.6%	
Cn1c2ccccc2c2c3c(c4c5cccnc5[nH]c4c21)C(=O)N(O)C3=O	67.4%	28.9%	61%	38.1%	21%	42.4%	12.7%			2.63% (active)
